In PubChem BioAssay AID1851 (National Center for Advancing Translational Sciences (NCATS), 2009):
Values joined by “and” are separate entries in the source; they are usually repeats but may differ in a detail not shown here. Identical values can stand only once. Screen size: about 16,000 compounds; about 5,700 (36%) were called active. Another 24% or so got no clear call; they are omitted. Some of the results follow. Values without a mark were called inactive. Calls come from the whole dose curve; as a rule, active = well fitted curve in the direction sought with a large enough effect; inconclusive = small, poorly fitted or top-dose-only effect, or effect the other way; inactive = no such curve, though single readings can be large or run the other way.

Molecular target: Cytochrome P450 1A2 (Homo sapiens) (UniProt P05177)
Assay: Cytochrome panel assay with activity outcomes
Details: recombinant CYP, pro-luciferin dealkylation, luminescence, p450-cyp1a2; series mostly up to 57.1 µM
% is set by controls: 0 for no effect and ±100 for the full control effect.

Chain of Cytochrome P450 1A2 (Homo sapiens) (P05177 whole entry, looked up): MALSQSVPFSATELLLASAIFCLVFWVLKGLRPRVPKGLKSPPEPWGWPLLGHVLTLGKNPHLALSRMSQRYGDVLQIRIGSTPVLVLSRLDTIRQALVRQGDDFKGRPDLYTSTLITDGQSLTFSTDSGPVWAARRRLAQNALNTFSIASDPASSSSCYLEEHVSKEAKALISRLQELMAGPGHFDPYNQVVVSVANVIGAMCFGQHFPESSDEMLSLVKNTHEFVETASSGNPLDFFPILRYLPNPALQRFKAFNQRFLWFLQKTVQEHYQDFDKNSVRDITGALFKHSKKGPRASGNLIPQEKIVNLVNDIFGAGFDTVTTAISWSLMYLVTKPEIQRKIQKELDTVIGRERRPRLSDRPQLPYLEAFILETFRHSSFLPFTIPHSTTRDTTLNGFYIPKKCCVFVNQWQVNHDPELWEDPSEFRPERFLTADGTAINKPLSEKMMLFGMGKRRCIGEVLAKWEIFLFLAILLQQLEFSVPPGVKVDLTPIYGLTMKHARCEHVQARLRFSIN

| Structure (SMILES) | AC50 | activity, negative = inhibition |
| --- | --- | --- |
| COc1cccc(-n2c(O)c(C=NCCN3CCOCC3)c(=O)[nH]c2=O)c1 | inactive | – |
| CN1CCN(c2ccc([N+](=O)[O-])c(N/N=C3\CN4CCC3CC4)c2)CC1 | inactive | – |
| CN1CCc2cccc(Cl)c2CC1 | inactive | – |
| COc1ccc2[nH]c3c(c2c1)CCN=C3C | 1580 nM (active) | – |
| N[C@@H](Cc1cc(Br)c(O)c(Br)c1)C(=O)O | – | -2.84% [at 11.4 µM] |
| COc1ccc(C(=O)OC2C[C@H]3CC[C@@H](C2)N3C)cc1OC (stereo not given in full) | inactive | – |
| COc1ccc2[nH]cc(C3=CCNCC3)c2c1 | 251 nM (active) | – |
| CCC[C@@](C)(COC(N)=O)COC(=O)NC(C)C | inactive | – |
| CN(C)Cc1c[nH]c2ccccc12 | inactive | – |
| CCCCCCCCC(=O)NCc1ccc(O)c(OC)c1 | 12600 nM (active) | – |
| Nc1ccc(CCN2CCN(c3cccc(C(F)(F)F)c3)CC2)cc1 | 10000 nM (active) | – |
| C[C@H](N)Cc1c[nH]c2ccc(OCc3cccs3)cc12 | 1.58 µM (active) and 126 nM (active) | – |
| CC(=O)O[C@H]1CC[C@@]2(C)[C@@H](CC[C@H]3[C@H]2CC(=O)[C@@]2(C)[C@@H]3C[C@H]3CC(C)=CC(=O)[C@H]32)C1 | – | -8.97% [at 2.29 µM] |
| C[C@@H]1O[C@@H](O[C@H]2C[C@@H](O)[C@]3(CO)[C@@H]4[C@@H](O)C[C@]5(C)[C@H]([C@@H]6COC(=O)C6)CC[C@@]5(O)[C@H]4CC[C@@]3(O)C2)[C@H](O)[C@H](O)[C@@H]1O | inactive | – |
| CC(C)(C)NC[C@H](O)c1cc(Cl)c(N)c(Cl)c1 | inactive | – |
| Cn1cccc1CNCCc1ccccc1 | inactive | – |
| O=C(O)C(O)(c1ccc(-c2ccccc2)cc1)c1ccc(-c2ccccc2)cc1 | – | -16.4% [at 11.4 µM] |
| C[C@]12N[C@@H](Cc3ccccc31)c1ccccc12 | inactive | – |
| [N-]=[N+]=CC(=O)CC[C@H](N)C(=O)O | – | -10.9% [at 11.4 µM] |
| Cc1ccc(N2C(=O)/C(=C/N3CCN(C(=O)c4ccco4)CC3)C(=O)NC2=S)cc1C | inactive | – |
| CC(C)N(CC[C@@](C(N)=O)(c1ccccc1)c1ccccn1)C(C)C | inactive | – |
| C[N+]1(C)CCN(c2ccccc2)CC1 | inactive | – |
| CC(C)C[C@H]1C(=O)N2CCC[C@@H]2[C@]2(O)O[C@](NC(=O)[C@H]3C=C4c5cccc6[nH]c(Br)c(c56)C[C@H]4N(C)C3)(C(C)C)C(=O)N12 | inactive | – |

| Structure (SMILES) | AC50 | activity, negative = inhibition |
| --- | --- | --- |
| CCCC[N+]1(C)[C@@H]2CC(OC(=O)[C@@H](CO)c3ccccc3)C[C@H]1[C@H]1O[C@H]12 (stereo not given in full) | inactive | – |
| CCOc1ccc(C2C(C#N)=C(N)Oc3c2c(=O)oc2ccccc32)cc1 (stereo not given) | 5010 nM (active) | – |
| O=C(Nc1cccc(C(F)(F)F)c1)c1cccn(Cc2ccc3c(c2)OC(F)(F)O3)c1=O | 3160 nM (active) | – |
| COc1cc2c(cc1OC)[C@H](C)NCC2 | inactive | – |
| CC(C)[N+](C)(CCC(C(N)=O)(c1ccccc1)c1ccccc1)C(C)C | inactive | – |
| CN1CCN(c2ccc3ccccc3n2)CC1 | 10 µM (active) and 3.16 µM (active) | – |
| O=C(O)[C@@H]1C[C@H]1[C@@H](NP(=O)(c1ccccc1)c1ccccc1)c1ccccc1 | inactive | – |
| C/C(O)=C(/C#N)C(=O)Nc1cc(Br)ccc1Br | 2510 nM (active) | – |
| Cc1cccc([C@H](C)c2cnc[nH]2)c1C | 158 nM (active) | – |
| CCCN1CCC[C@@H]2Cc3[nH]ncc3C[C@H]21 | inactive | – |
| CCc1ccccc1NC(=O)NC1CC2CCC(C1)N2Cc1cccs1 (stereo not given) | inactive | – |
| c1ccc(N2CCCC3(CCNCC3)C2)cc1 | inactive | – |
| CC(C)c1ccc2c(c1)c(SC(C)(C)C)c(CC(C)(C)C(=O)O)n2Cc1ccc(Cl)cc1 | 25100 nM (active) | – |
| CCCCCC[C@H]1C(=O)O[C@H](C)[C@H](NC(=O)c2cccc(NC=O)c2O)C(=O)O[C@@H](C)[C@H]1OC(=O)CC(C)C | inactive | – |
| CC(C)NC(=O)N1CCC2(CC1)CCN(C(=O)Oc1ccccc1)CC2 | inactive | – |
| O=C(c1ccccc1F)c1cn(CC(=O)N2CCOCC2)c2ccccc12 | inactive | – |
| C=CCN1CC[C@@]23c4c5ccc(O)c4O[C@H]2/C(=N\N=C2/CC[C@@]4(O)[C@H]6Cc7ccc(O)c8c7[C@@]4(CCN6CC=C)[C@@H]2O8)CC[C@]3(O)[C@@H]1C5 | inactive | – |
| C[C@H](c1ccccc1)N1CCN([C@@H](C)c2ccccc2)CC1 | – | -16% [at 2.29 µM] |
| O=c1[nH]cnc2[nH]cc(CN3CCCCC3)c12 | – | -11.6% [at 11.4 µM] |
| CNC(C)Cc1ccccc1Sc1ccc(O)cc1 (stereo not given) | inactive | – |
| Cc1ccc(S(=O)(=O)NCC2CCC(C(=O)N3CCC4(CC3)OCCO4)CC2)cc1 (stereo not given) | inactive | – |
| C=C[C@@H]1CN2CC[C@H]1C[C@H]2[C@H](O)c1ccnc2ccccc12 | – | -18.2% [at 11.4 µM] |
